# Source: PubChem BioAssay AID1159580 (chemical genetic matrix, 2015)
# About 2,000 (36%) of roughly 5,500 compounds were called active. Not shown: some 18% with an inconclusive outcome. The list shows a part of the results. A number with no mark means an inactive call. No stated cut-off is given here; in the data, active means normalized growth mostly below about 0.91 (no sharp cut-off); inconclusive means no clear call, values can overlap the other calls; inactive means mostly above about 0.92.
# Assay: chemical genetic growth profiling, strain panel (AID 1159580);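 further: tested at 20 µM; growth read once vehicle control cultures reached saturation at 30 °C; 1 = growth at the plate median or of vehicle wells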
# Conditions: growth OD
structure (smiles),measurement,setting,value
COc1ccc2c(c1)O[C@@H]1COc3cc(OC)c(OC)cc3[C@@H]1C2=O,normalized growth,"S. cerevisiae deletion strains, locus YJR043C, strain POL32, stronger effect = lower value",0.719 (active)
same,normalized growth,"S. cerevisiae deletion strains, locus YJR066W, strain TOR1, stronger effect = lower value",0.92
same,normalized growth,"S. cerevisiae deletion strains, locus YJR075W, strain HOC1, stronger effect = lower value",0.776 (active)
same,normalized growth,"S. cerevisiae deletion strains, locus YKL009W, strain mrt4, stronger effect = lower value",1.01
same,normalized growth,"S. cerevisiae deletion strains, locus YKL068W, stronger effect = lower value",0.984
same,normalized growth,"S. cerevisiae deletion strains, locus YKL085W, strain MDH1 (second series), stronger effect = lower value",0.984
same,normalized growth,"S. cerevisiae deletion strains, locus YKL085W, strain MDH1, stronger effect = lower value",0.984
same,normalized growth,"S. cerevisiae deletion strains, locus YKL160W, strain elf1, stronger effect = lower value",0.428 (active)
same,normalized growth,"S. cerevisiae deletion strains, locus YKR001C, strain vps1, stronger effect = lower value",0.912
same,normalized growth,"S. cerevisiae deletion strains, locus YKR026C, strain gcn3, stronger effect = lower value",0.992
same,normalized growth,"S. cerevisiae deletion strains, locus YKR091W, strain srl3, stronger effect = lower value",0.988
same,normalized growth,"S. cerevisiae deletion strains, locus YLL001W, strain dnm1, stronger effect = lower value",0.794 (active)
same,normalized growth,"S. cerevisiae deletion strains, locus YLL026W, stronger effect = lower value",0.557 (active)
same,normalized growth,"S. cerevisiae deletion strains, locus YLL041C, strain sdh2, stronger effect = lower value",0.674 (active)
same,normalized growth,"S. cerevisiae deletion strains, locus YLR027C, strain aat2, stronger effect = lower value",0.445 (active)
same,normalized growth,"S. cerevisiae deletion strains, locus YLR039C, strain RIC1, stronger effect = lower value",0.914
same,normalized growth,"S. cerevisiae deletion strains, locus YLR058C, strain SHM2, stronger effect = lower value",0.9
same,normalized growth,"S. cerevisiae deletion strains, locus YLR102C, strain apc9, stronger effect = lower value",0.696 (active)
same,normalized growth,"S. cerevisiae deletion strains, locus YLR113W, strain HOG1, stronger effect = lower value",0.983
same,normalized growth,"S. cerevisiae deletion strains, locus YLR221C, strain rsa3, stronger effect = lower value",0.377 (active)
same,normalized growth,"S. cerevisiae deletion strains, locus YLR258W, strain gsy2, stronger effect = lower value",0.705 (active)
same,normalized growth,"S. cerevisiae deletion strains, locus YLR262C, strain YPT6 (second series), stronger effect = lower value",0.994
same,normalized growth,"S. cerevisiae deletion strains, locus YLR262C, strain YPT6, stronger effect = lower value",0.928
same,normalized growth,"S. cerevisiae deletion strains, locus YLR268W, strain sec22, stronger effect = lower value",0.739 (active)
same,normalized growth,"S. cerevisiae deletion strains, locus YLR320W, strain mms22, stronger effect = lower value",0.228 (active)
same,normalized growth,"S. cerevisiae deletion strains, locus YLR342W, strain FKS1, stronger effect = lower value",0.665 (active)
same,normalized growth,"S. cerevisiae deletion strains, locus YLR357W, strain rsc2, stronger effect = lower value",0.932
same,normalized growth,"S. cerevisiae deletion strains, locus YLR370C, strain arc18, stronger effect = lower value",0.984
same,normalized growth,"S. cerevisiae deletion strains, locus YLR371W, strain rom2, stronger effect = lower value",0.854 (active)
same,normalized growth,"S. cerevisiae deletion strains, locus YLR384C, strain iki3, stronger effect = lower value",1.01
same,normalized growth,"S. cerevisiae deletion strains, locus YLR418C, strain cdc73, stronger effect = lower value",0.546 (active)
same,normalized growth,"S. cerevisiae deletion strains, locus YML016C, strain PPZ1, stronger effect = lower value",0.84 (active)
same,normalized growth,"S. cerevisiae deletion strains, locus YML032C, strain rad52, stronger effect = lower value",0.521 (active)
same,normalized growth,"S. cerevisiae deletion strains, locus YML120C, strain ndi1, stronger effect = lower value",0.59 (active)
same,normalized growth,"S. cerevisiae deletion strains, locus YML124C, strain tub3, stronger effect = lower value",0.874 (active)
same,normalized growth,"S. cerevisiae deletion strains, locus YMR058W, strain fet3, stronger effect = lower value",0.537 (active)
same,normalized growth,"S. cerevisiae deletion strains, locus YMR078C, strain ctf18, stronger effect = lower value",0.373 (active)
same,normalized growth,"S. cerevisiae deletion strains, locus YMR125W, strain sto1, stronger effect = lower value",0.612 (active)
same,normalized growth,"S. cerevisiae deletion strains, locus YMR129W, stronger effect = lower value",0.908 (active)
same,normalized growth,"S. cerevisiae deletion strains, locus YMR205C, strain PFK2, stronger effect = lower value",0.23 (active)
same,normalized growth,"S. cerevisiae deletion strains, locus YMR223W, strain ubp8, stronger effect = lower value",0.78 (active)
same,normalized growth,"S. cerevisiae deletion strains, locus YMR231W, strain pep5, stronger effect = lower value",0.991
same,normalized growth,"S. cerevisiae deletion strains, locus YMR263W, strain SAP30, stronger effect = lower value",0.922
same,normalized growth,"S. cerevisiae deletion strains, locus YMR307W, strain GAS1, stronger effect = lower value",0.909
same,normalized growth,"S. cerevisiae deletion strains, locus YNL067W, strain RPL9B, stronger effect = lower value",0.858 (active)
same,normalized growth,"S. cerevisiae deletion strains, locus YNL071W, strain lat1, stronger effect = lower value",0.246 (active)
same,normalized growth,"S. cerevisiae deletion strains, locus YNL153C, strain GIM3, stronger effect = lower value",0.597 (active)
same,normalized growth,"S. cerevisiae deletion strains, locus YNL183C, strain NPR1, stronger effect = lower value",0.927
same,normalized growth,"S. cerevisiae deletion strains, locus YNL209W, strain ssb2, stronger effect = lower value",1.01
same,normalized growth,"S. cerevisiae deletion strains, locus YNL233W, strain BNI4, stronger effect = lower value",0.427 (active)
same,normalized growth,"S. cerevisiae deletion strains, locus YNL248C, strain rpa49, stronger effect = lower value",0.814 (active)
same,normalized growth,"S. cerevisiae deletion strains, locus YNL250W, strain rad50, stronger effect = lower value",0.936
same,normalized growth,"S. cerevisiae deletion strains, locus YNL271C, strain bni1, stronger effect = lower value",0.963
same,normalized growth,"S. cerevisiae deletion strains, locus YNL298W, strain CLA4, stronger effect = lower value",0.97
same,normalized growth,"S. cerevisiae deletion strains, locus YNL307C, strain MCK1, stronger effect = lower value",0.183 (active)
same,normalized growth,"S. cerevisiae deletion strains, locus YNL322C, strain KRE1 (second series), stronger effect = lower value",0.761 (active)
same,normalized growth,"S. cerevisiae deletion strains, locus YNR049C, strain mso1, stronger effect = lower value",0.951
same,normalized growth,"S. cerevisiae deletion strains, locus YNR052C, strain pop2, stronger effect = lower value",0.948
same,normalized growth,"S. cerevisiae deletion strains, locus YOL012C, strain htz1",0.241
same,normalized growth,"S. cerevisiae deletion strains, locus YOL147C, strain pex11, stronger effect = lower value",0.25 (active)
same,normalized growth,"S. cerevisiae deletion strains, locus YOR001W, strain rrp6, stronger effect = lower value",0.689 (active)
same,normalized growth,"S. cerevisiae deletion strains, locus YOR061W, strain CKA2, stronger effect = lower value",0.967
same,normalized growth,"S. cerevisiae deletion strains, locus YOR069W, strain VPS5, stronger effect = lower value",0.905 (active)
same,normalized growth,"S. cerevisiae deletion strains, locus YOR070C, strain gyp1, stronger effect = lower value",0.528 (active)
same,normalized growth,"S. cerevisiae deletion strains, locus YOR080W, strain dia2, stronger effect = lower value",0.839 (active)
same,normalized growth,"S. cerevisiae deletion strains, locus YOR083W, strain WHI5, stronger effect = lower value",0.916
same,normalized growth,"S. cerevisiae deletion strains, locus YOR106W, strain vam3, stronger effect = lower value",0.871
same,normalized growth,"S. cerevisiae deletion strains, locus YOR136W, strain idh2, stronger effect = lower value",0.767 (active)
same,normalized growth,"S. cerevisiae deletion strains, locus YOR144C, strain elg1, stronger effect = lower value",0.573 (active)
same,normalized growth,"S. cerevisiae deletion strains, locus YOR184W, strain ser1, stronger effect = lower value",0.896
same,normalized growth,"S. cerevisiae deletion strains, locus YOR231W, strain MKK1, stronger effect = lower value",0.977
same,normalized growth,"S. cerevisiae deletion strains, locus YOR265W, strain rbl2, stronger effect = lower value",0.797 (active)
same,normalized growth,"S. cerevisiae deletion strains, locus YOR270C, strain vph1, stronger effect = lower value",0.593 (active)
same,normalized growth,"S. cerevisiae deletion strains, locus YOR290C, strain snf2, stronger effect = lower value",0.315 (active)
same,normalized growth,"S. cerevisiae deletion strains, locus YOR316C, strain cot1, stronger effect = lower value",0.771 (active)
same,normalized growth,"S. cerevisiae deletion strains, locus YPL051W, strain arl3, stronger effect = lower value",0.803 (active)
same,normalized growth,"S. cerevisiae deletion strains, locus YPL055C, strain LGE1, stronger effect = lower value",0.775
same,normalized growth,"S. cerevisiae deletion strains, locus YPL078C, strain atp4, stronger effect = lower value",0.635 (active)
same,normalized growth,"S. cerevisiae deletion strains, locus YPL106C, strain sse1, stronger effect = lower value",1.04
same,normalized growth,"S. cerevisiae deletion strains, locus YPL240C, strain hsp82, stronger effect = lower value",0.714 (active)
same,normalized growth,"S. cerevisiae deletion strains, locus YPL256C, strain CLN2, stronger effect = lower value",1.01
same,normalized growth,"S. cerevisiae deletion strains, locus YPR119W, strain clb2, stronger effect = lower value",0.731 (active)
same,normalized growth,"S. cerevisiae deletion strains, locus YPR141C, strain kar3, stronger effect = lower value",0.959
same,normalized growth,"S. cerevisiae deletion strains, locus YPR163C, strain tif3, stronger effect = lower value",0.438 (active)
same,normalized growth,"S. cerevisiae deletion strains, locus YPR167C, strain met16, stronger effect = lower value",0.886 (active)
same,normalized growth,"S. cerevisiae deletion strains, strain wtn01, stronger effect = lower value",0.686 (active)
same,normalized growth,"S. cerevisiae strains, strain wild type, stronger effect = lower value",0.753 (active)
